Assay outcomes: PubChem BioAssay, several laboratories
Rows were chosen to be rich in hits. Some 1.5% of all compounds tested hit in one or more screens of this group.
ARNT TACC3 PPI: disrupts binding between human ARNT and TACC3. AlphaScreen His-ARNT PAS-B/GST-TACC3 binding, luminescence; TACC3 fragment carries E629A point mutation. inhibition, % at 9.99 µM. hit rate 0.66% among 390,000. AID 623870;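 active means mean inhibition of replicates at least 50% and at least half of replicates each reaching 50%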
AI-2 QS mod: modulators of Vibrio harveyi AI-2 quorum sensing system | Vibrio harveyi JMH597 AI-2 luminescence/OD600 ratio, 9 h; active compounds read low; strain lacks LuxN and CqsS sensors; 0 = neutral-control median | activity change, % at 7.5 µM | hit rate 0.4% among 300,000 | AID 2094; in the data active means activity change below about -75%, passing the limit was not always enough;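 further: luminescence divided by OD600 gain over 9 h not by final OD600 alone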
sPLA2-III inh: Blocks human group III sPLA2 activity; inhibition, % at 12.2 µM; QFRET BODIPY PC-A2 liposome hydrolysis, fluorescence; hit rate 0.56% among 370,000;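 active means inhibition above mean plus 3 SD of compounds lying within the high and low control bounds, cut at about 19% in these data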
Target sequence (Q9NZ20 whole entry, looked up): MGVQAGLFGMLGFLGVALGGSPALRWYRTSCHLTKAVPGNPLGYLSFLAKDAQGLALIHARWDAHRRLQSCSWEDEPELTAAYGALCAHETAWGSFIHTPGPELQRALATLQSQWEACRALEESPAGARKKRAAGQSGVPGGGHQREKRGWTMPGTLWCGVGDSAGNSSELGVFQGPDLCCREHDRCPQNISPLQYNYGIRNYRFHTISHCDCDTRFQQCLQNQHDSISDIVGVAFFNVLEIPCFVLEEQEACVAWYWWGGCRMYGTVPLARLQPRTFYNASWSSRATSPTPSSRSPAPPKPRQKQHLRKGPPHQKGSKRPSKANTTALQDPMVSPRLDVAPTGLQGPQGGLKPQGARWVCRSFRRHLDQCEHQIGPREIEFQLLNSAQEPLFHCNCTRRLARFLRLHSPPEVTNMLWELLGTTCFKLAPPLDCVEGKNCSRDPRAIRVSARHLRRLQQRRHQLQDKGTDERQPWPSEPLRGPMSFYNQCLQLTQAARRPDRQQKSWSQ
Rin1 Abl inh: blocks binding of human Rin1 to Abl | inhibition, % at 7.35 µM | TR-FRET Rin1/Abl binding, biochemical | P00519+Q13671 | hit rate 0.4% among 360,000; in the data active means inhibition above about 5%, passing the limit was not always enough
hGIII sPLA2 conf: human GIII-sPLA2 inhibition, confirmation. shares compounds with sPLA2-III inh. recombinant hGIII-sPLA2, BODIPY PC-A2 QFRET fluorescence. inhibition, % at 12.2 µM. hit rate 34% among 2,000;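 active means mean inhibition across triplicates above the hit cutoff set in the earlier primary screen, cut at about 19% in these data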
535nm interf: 535nm fluorescence interference, HGIII-sPLA2 counter-screen; shares compounds with sPLA2-III inh; BODIPY FL product fluorescence interference, QFRET; inhibition, % at 12.2 µM; hit rate 8.5% among 2,000;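 active means average inhibition above the solvent-only control mean plus 3 SD, cut at about 6% in these data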
535nm interf DR: 535nm optical interference dose response, HGIII-sPLA2 counter-screen; shares compounds with sPLA2-III inh; BODIPY FL product fluorescence interference, cell-free; IC50, µM; 240 tested, under 10 active;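 active means IC50 at or below 10 µM; inactive means IC50 above 10 µM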
Of the large screens only hits and unclear results are named; the others gave an inactive call (follow-up assays come after a bar, where shown).

COc1ccc(C(=O)NNC(=S)NC(=O)c2ccc(OC)cc2)cc1	sPLA2-III inh 20 | hGIII sPLA2 conf 26 | 535nm interf inactive
CC(=O)Nc1ccc(S(=O)(=O)NC2(C(F)(F)F)NC(=O)N(CC(C)C)C2=O)cc1 (stereo not drawn)	none
CCN(CC)c1ccc(/C=N/NC(=O)c2ccoc2C)c(O)c1	none
COCC(=O)Nc1ccc2c(c1)[C@@H]1C[C@@H](CC(=O)NCc3ccccc3)O[C@H](CO)[C@@H]1O2	none (no result: AI-2 QS mod, sPLA2-III inh, Rin1 Abl inh)
Cc1cccc(N2C(=O)CCC2=O)n1	sPLA2-III inh 20.5 | hGIII sPLA2 conf inactive | 535nm interf inactive
COc1ccc(NS(=O)(=O)c2cc(N)ccc2N2CCCC2)cc1	sPLA2-III inh 21 (no result: AI-2 QS mod) | hGIII sPLA2 conf inactive | 535nm interf inactive
N=C(N)SCc1ccc(Cl)cc1Cl	sPLA2-III inh 39 | hGIII sPLA2 conf inactive | 535nm interf inactive
C[C@H](CO)N1C[C@H](C)[C@H](CN(C)C(=O)Nc2ccc(F)cc2)OCCCC[C@H](C)Oc2ccc(NC(=O)c3ccncc3)cc2C1=O	none (no result: AI-2 QS mod, sPLA2-III inh, Rin1 Abl inh)
C[C@@H](NC(=O)C[C@H]1CC[C@@H]2[C@H](COC[C@H](O)CN2C(=O)Nc2cc(Cl)cc(Cl)c2)O1)c1ccccc1	none (no result: AI-2 QS mod, sPLA2-III inh, Rin1 Abl inh)
O=C(NCC[C@H]1CC[C@@H](NC(=O)C2CCCC2)[C@@H](CO)O1)c1ccc(F)cc1	none (no result: AI-2 QS mod, sPLA2-III inh, Rin1 Abl inh)
CC1=CC(C)(C)NC(=S)N1c1ccc(Cl)cc1	sPLA2-III inh 20 (no result: AI-2 QS mod) | hGIII sPLA2 conf 21 | 535nm interf inactive
COc1cc(S(=O)(=O)n2c(C)nc3ccccc32)ccc1F	sPLA2-III inh 20 | hGIII sPLA2 conf inactive | 535nm interf inactive
Cc1ccccc1NC(=O)c1c(C)[nH]c(=S)c(C#N)c1-c1ccco1	sPLA2-III inh 20.5 | hGIII sPLA2 conf 20.5 | 535nm interf inactive
CCCNC(=O)CN(c1cccc(F)c1)S(C)(=O)=O	sPLA2-III inh 19.7 | hGIII sPLA2 conf inactive | 535nm interf inactive
CCN(CC)S(=O)(=O)c1ccc(C)c(NC(=O)COc2ccc3c(C)cc(=O)oc3c2)c1	sPLA2-III inh 19.9 | hGIII sPLA2 conf inactive | 535nm interf inactive
CC(C)C(=O)Nc1ccc(NC(=S)NC(=O)c2ccc([N+](=O)[O-])cc2)cc1	none
CC(C)(C)c1csc(NC(=O)c2ccccc2O)n1	none
C/C(=N\NC(=O)c1nnn(-c2nonc2N)c1CN(C)c1ccccc1)c1ccccc1O	sPLA2-III inh 24 | hGIII sPLA2 conf 33 | 535nm interf inactive | 535nm interf DR inactive
COC(=O)c1sccc1NC(=S)Nc1ccccc1	none
Cc1csc(SCC(=O)Nc2nc3ccccc3s2)n1	none
CO[C@H]1CN(C)C(=O)c2cc(NS(=O)(=O)c3ccccc3)ccc2OC[C@H](C)N(Cc2cccnc2)C[C@@H]1C	none (no result: AI-2 QS mod, sPLA2-III inh, Rin1 Abl inh)
Oc1cccc(NC(=S)Nc2ccc(SC(F)F)cc2)c1	sPLA2-III inh 35 | hGIII sPLA2 conf inactive | 535nm interf inactive
O=C(O)c1ccccc1C(=O)Nc1ccc(Nc2ccc([N+](=O)[O-])cc2[N+](=O)[O-])cc1	sPLA2-III inh 21.8 | hGIII sPLA2 conf inactive | 535nm interf inactive
COC(=O)c1sccc1NC(=S)Nc1cccc(F)c1	sPLA2-III inh 19 | hGIII sPLA2 conf inactive | 535nm interf inactive
CNC(=O)C[C@H]1CC[C@H]2[C@@H](COc3ccc(NC(=O)Nc4cccc(Cl)c4)cc3C(=O)N2C)O1	none (no result: AI-2 QS mod, sPLA2-III inh, Rin1 Abl inh)
C[C@@H]1CN([C@@H](C)CO)S(=O)(=O)c2ccc(C#CC3CC3)cc2O[C@H]1CN(C)C(=O)c1cnccn1	none (no result: AI-2 QS mod, sPLA2-III inh, Rin1 Abl inh)
C[C@@H]1CN([C@H](C)CO)C(=O)Cc2cc(NC(=O)Cn3cnnn3)ccc2O[C@H]1CN(C)Cc1ccc2c(c1)OCO2	none (no result: AI-2 QS mod, sPLA2-III inh, Rin1 Abl inh)
Cc1ccc(OCC(=O)Nc2cc(S(=O)(=O)N3CCCCC3)ccc2C)c([N+](=O)[O-])n1	sPLA2-III inh 20.5 | hGIII sPLA2 conf inactive | 535nm interf inactive
CCCCCCOC(=O)CCn1[nH]c(=O)c2ccccc2c1=O	none
Cc1cc(NC(=O)C(C)C)ncc1NC(=O)c1ccco1	sPLA2-III inh 20.0 (no result: AI-2 QS mod) | hGIII sPLA2 conf inactive | 535nm interf inactive
